Sampled rows, rich in hits. Any-hit rate of the full collection: about 0.81%.
Bim-Bcl-2 – inhibitors of Bim-Bcl-2 binding, primary screen, biochemical, multiplexed, human Bcl-2 family. Bead-based flow cytometry, Bim peptide-Bcl-2 binding. inhibition, % at 10 µM. hit rate 0.06% among 190,000. AID 950, 2007; in the data active = inhibition above about 40%;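 also: 0% = no compound wells with probe peptide and 100% = reference peptide inhibitor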
Target sequence (P10415 whole entry, looked up): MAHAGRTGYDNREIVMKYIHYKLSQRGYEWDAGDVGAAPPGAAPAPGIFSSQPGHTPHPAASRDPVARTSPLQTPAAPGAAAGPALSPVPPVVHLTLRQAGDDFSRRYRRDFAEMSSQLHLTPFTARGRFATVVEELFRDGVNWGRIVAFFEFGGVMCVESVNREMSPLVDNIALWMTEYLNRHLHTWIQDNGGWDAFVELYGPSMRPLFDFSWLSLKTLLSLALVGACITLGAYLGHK
Bfl-1 Bim block – inhibitors of Bim binding to Bfl-1, primary screen, biochemical, multiplexed, bead-based flow cytometry; Bcl-2-related protein A1 (Homo sapiens), Q16548; Bim-Bfl-1 binding inhibition; inhibition, % at 10 µM; hit rate 0.12% among 190,000;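 also: 0% = wells without compound plus tracer and 100% = blocker peptide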
Bim-Bcl-XL – inhibitors of Bim-Bcl-XL binding, primary screen, biochemical, multiplexed, bead flow cytometry, human Bcl-XL | Bim peptide-Bcl-XL binding, fluorescence | Bcl-2-like protein 1 (Homo sapiens), Q07817 | hit rate 0.04% among 190,000 | inhibition, % at 10 µM
Target sequence (Q07817 whole entry, looked up): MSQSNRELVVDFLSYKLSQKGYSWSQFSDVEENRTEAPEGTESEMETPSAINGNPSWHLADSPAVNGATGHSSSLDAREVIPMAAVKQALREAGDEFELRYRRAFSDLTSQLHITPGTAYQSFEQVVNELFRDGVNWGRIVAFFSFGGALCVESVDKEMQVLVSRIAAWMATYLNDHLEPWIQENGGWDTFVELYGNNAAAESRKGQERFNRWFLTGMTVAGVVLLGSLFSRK
BCLXL inh – inhibitors of human Bcl-xL, primary screen, biochemical, fluorescence polarization, HTS; GST-Bcl-xL / FITC-Bim BH3 peptide fluorescence polarization; inhibition, % at 10.9 µM; hit rate 0.7% among 320,000;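 active = inhibition above the mean of all tested compounds plus 3 SD, cutoff set per campaign, cut at about 30% in these data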;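 also: 0% = DMSO wells and 100% = unlabeled Bim-BH3 peptide competitor; inhibitors lower millipolarization by displacing the labeled peptide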
Bim-Bcl-W – inhibitors of Bim binding to Bcl-W, primary screen, biochemical, multiplexed, bead-based flow cytometry; Bcl-2-like protein 2 (Homo sapiens), Q92843; Bim peptide-Bcl-W binding; inhibition, % at 10 µM; hit rate 0.02% among 190,000;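 also: 0% = bound tracer without compound and 100% = peptide blocker; higher means less fluorescent Bim peptide bound to Bcl-W beads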
Bim-Bcl-B – inhibitors of Bim-Bcl-B binding, primary screen, biochemical, multiplexed, human Bcl-2 family; Bcl-2-like protein 10 (Homo sapiens), Q9HD36; bead-based flow cytometry, Bim peptide-Bcl-B binding; inhibition, % at 10 µM; hit rate 0.073% among 190,000;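 also: 0% = tracer peptide without compound and 100% = reference inhibitor peptide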
The depositor's hits bear a star; . = not tested or not shown. Rule as the data show it, unless noted: active = inhibition above about 40%.

SMILES	Bim-Bcl-2	Bfl-1 Bim block	Bim-Bcl-XL	BCLXL inh	Bim-Bcl-W	Bim-Bcl-B
O=C(c1ccco1)N1CCN(C(=O)c2cc(-c3ccccc3)nc3ccccc23)CC1	1	-2	0	-2	0	1
Cc1ccc(C)c2[nH]c(=O)c(CCNC(=O)CCc3ccccc3)cc12	.	.	.	5	.	.
CCC(=O)Nc1ccc(NC(=O)CSc2nnc(-c3ccco3)n2CC)cc1	.	.	.	4	.	.
O=C(CN1CCN(C(=O)c2ccco2)CC1)N1CCc2[nH]c3ccccc3c2C1	.	.	.	36*	.	.
COc1ccccc1CN(C)C(=O)c1cccc(S(=O)(=O)N2CCc3ccccc3C2)c1	.	.	.	1	.	.
CCOC(=O)N1CCN(C(=O)c2cccc(F)c2)CC1	-4	-3	-5	7	-2	0
O=C(CCc1nc2ccccc2c(=O)[nH]1)Nc1ccc(F)c([N+](=O)[O-])c1	-3	-4	-4	30*	-2	-2
CCN1CCN(Cc2c(O)ccc3c2O/C(=C\C=C\c2ccccc2OC)C3=O)CC1	0	-9	-6	39*	-5	-28
Cc1c2ccccc2nc2c(F)c(NC(C)C)c(F)c(F)c12	1	0	5	122*	6	10
Cc1onc(-c2ccccc2)c1-c1nnc(CN2CCN(S(=O)(=O)c3ccccc3F)CC2)o1	.	.	.	3	.	.
Cn1c(NC(=O)/C=C/c2ccco2)cc(=O)n(C)c1=O	-1	0	-5	12	-2	-5
Nc1c(C(=O)N/N=C/c2cccnc2)oc2nc(-c3ccco3)cc(-c3ccco3)c12	.	.	.	68*	.	.
CCOC(=O)C1CCCN(CCC(=O)Nc2cccc(Cl)c2C)C1 (configuration not stated)	.	.	.	4	.	.
COc1ccccc1CNc1nc(-c2cc(C)n(C)c2C)cs1	19	19	12	.	7	37
CCOC(=O)N1CCN(c2cc(NCCC(=O)O)c3c4c(onc24)-c2ccccc2C3=O)CC1	31	43*	40*	43*	39	38
CC(C)(C)NC(=O)CN(C(=O)CCN1CCCc2ccccc21)C(C)(C)C	-1	0	-1	56*	1	1
CN(C)NC(=S)Nc1ccc2nc(-c3ccccn3)c(-c3ccccn3)nc2c1	-3	-2	-4	16	1	-16
COc1ccc(C2=CC3=C(Br)C(=O)C(C)(OC(=O)c4ccc(Cl)nc4)C(=O)C3=CO2)cc1 (configuration not stated)	.	.	.	21	.	.
COC(=O)c1ccccc1NC(=O)CN1CCN(c2ccccn2)CC1	-7	-4	-3	7	-1	-1
CCCc1cc(=O)[nH]c(SCC)n1	-5	-11	-6	3	4	-4
COc1cccc(C2=CC(c3ccccc3)n3ncnc3N2)c1 (configuration not stated)	3	-8	-1	39*	2	-5
COC(=O)CCC(=O)OC1(C)C(=O)C2=COC(c3ccc(OC)cc3)=CC2=C(Br)C1=O (configuration not stated)	.	.	.	33*	.	.
O=C(O)c1ccc(OCCN2CCCC2=O)cc1	.	.	.	4	.	.
N#C/C(=C\c1cccc([N+](=O)[O-])c1)C(=O)NCC1CCCO1 (configuration not stated)	0	-3	0	61*	-1	0
COc1cc2cccc(OC)c(=O)c2c(O)c1OC	-1	-2	-4	3	-2	-7
SMILES	Bim-Bcl-2	Bfl-1 Bim block	Bim-Bcl-XL	BCLXL inh	Bim-Bcl-W	Bim-Bcl-B
COc1ccc(CN2CC[C@H]3C=CCc4cccc(c43)C2)cc1	.	.	.	72*	.	.
O=[N+]([O-])c1ccc2nc(-c3cccnc3)[nH]c2c1	.	.	.	1	.	.
COc1ccc(/C=c2\s/c(=C/C(=O)c3ccc(C)cc3)[nH]c2=O)c(OC)c1	-5	7	-4	103*	0	-17
COc1ccc(NC(=O)/C=C/c2cccc(Br)c2)cn1	.	.	.	91*	.	.
Cc1cccc(N=C2NC(=O)S/C2=C\c2ccco2)c1	1	2	1	35*	0	0
Cc1ccc(NS(=O)(=O)c2cc3c4c(cccc4c2)C(=O)NC3=O)cc1C	.	.	.	31*	.	.
CN(CC(=O)O/N=C(\N)c1ccc([N+](=O)[O-])cc1)S(=O)(=O)c1ccccc1	38	6	18	7	12	72*
COc1ccccc1NC(=O)c1ccc[n+]([O-])c1	.	.	.	4	.	.
Nc1ccccc1N=Nc1ccccc1N	.	.	.	46*	.	.
Cc1ccc(NC(=O)CN(Cc2ccco2)Cc2ccccc2O)cc1C	.	.	.	4	.	.
Nc1sc2c(c1C(=O)NC1CCS(=O)(=O)C1)CCC2 (configuration not stated)	0	2	0	32*	-2	0
CCCCOc1ccc2c(c1)/C(=C(\C(Cl)=C(Cl)Cl)[N+](=O)[O-])N2	1	1	2	101*	2	-3
CN1CCCC1CCNc1ccc2sc3ccccc3c(=O)c2c1 (configuration not stated)	.	.	.	33*	.	.
CCOc1ccc(C2C(C#N)=C(N)Oc3cc(C)n(Cc4ccco4)c(=O)c32)cc1OC (configuration not stated)	-15	-17	-8	7	0	-9
COC(=O)c1cc2c(C)cc3ccc(C)cn3c-2c1C(=O)OC	1	1	2	93*	2	2
CCNC(=S)N/N=C1\C(=O)c2cccc3cccc1c23	-1	-7	1	6	4	0
Cc1cccc(/C=C(\C#N)C(=O)Nc2ccccn2)c1	.	.	.	37*	.	.
CC(C)(C)CC(C)(C)NC(=S)Nc1ccc2nc(-c3ccccn3)c(-c3ccccn3)nc2c1	1	0	0	21	-1	-8
O=C(c1ccco1)N1CCN(C(=O)c2cc(-c3ccncc3)nc3ccc(Br)cc23)CC1	.	.	.	12	.	.
COc1ccc(NC(=O)Cc2nnc(SCC(=O)c3ccc(F)cc3)n2C)cc1	.	.	.	-2	.	.
Cc1ccsc1C1NC(=O)c2c(sc3c2CCN(C)C3)N1 (configuration not stated)	-7	-12	-4	37*	0	-5
Cc1cccc(C)c1NC(=O)c1cccc2c1-c1ccccc1C2=O	0	0	-1	-9	-3	-8
CC(=O)Nc1cccc(NC(=O)c2cccc(-c3ccc(O)cc3)c2)c1	.	.	.	2	.	.
CCN1/C(=C/c2ccc3cc(C)ccc3[n+]2CC)Sc2cc(C)ccc21	6	1	2	.	4	-25
